Data published in ChEMBL document CHEMBL1961873, “Compounds: GSK PKIS; Assays: Nanosyn kinase panel” (2012).

Experiments:
[1] = biological target: Serine/threonine-protein kinase MARK2 (Homo sapiens) (UniProt Q7KZI7); details: at 1 µM
[2] = biological target: PAS domain-containing serine/threonine-protein kinase (Homo sapiens) (UniProt Q96RG2); details: at 0.1 µM
[3] = biological target: PAS domain-containing serine/threonine-protein kinase (Homo sapiens) (UniProt Q96RG2); details: at 1 µM
[4] = biological target: Phosphorylase b kinase gamma catalytic chain, skeletal muscle/heart isoform (Homo sapiens) (UniProt Q16816); details: at 0.1 µM
Chain of Phosphorylase b kinase gamma catalytic chain, skeletal muscle/heart isoform (Homo sapiens) (Q16816 whole entry, looked up, canonical isoform): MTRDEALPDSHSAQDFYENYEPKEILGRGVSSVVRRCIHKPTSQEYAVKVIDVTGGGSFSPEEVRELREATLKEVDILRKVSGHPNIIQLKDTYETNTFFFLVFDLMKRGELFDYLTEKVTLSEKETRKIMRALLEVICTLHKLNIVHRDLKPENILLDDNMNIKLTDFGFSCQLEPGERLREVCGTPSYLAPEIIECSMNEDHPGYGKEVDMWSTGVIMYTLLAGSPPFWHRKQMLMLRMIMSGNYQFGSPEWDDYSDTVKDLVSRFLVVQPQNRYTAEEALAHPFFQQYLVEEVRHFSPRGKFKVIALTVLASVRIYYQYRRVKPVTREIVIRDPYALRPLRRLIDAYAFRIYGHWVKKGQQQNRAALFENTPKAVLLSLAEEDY

[5] = biological target: Phosphorylase b kinase gamma catalytic chain, skeletal muscle/heart isoform (Homo sapiens) (UniProt Q16816); details: at 1 µM
[6] = biological target: T1, Phosphorylase b kinase gamma catalytic chain, liver/testis isoform (Homo sapiens) (UniProt P15735); details: at 0.1 µM
T1 sequence (whole entry): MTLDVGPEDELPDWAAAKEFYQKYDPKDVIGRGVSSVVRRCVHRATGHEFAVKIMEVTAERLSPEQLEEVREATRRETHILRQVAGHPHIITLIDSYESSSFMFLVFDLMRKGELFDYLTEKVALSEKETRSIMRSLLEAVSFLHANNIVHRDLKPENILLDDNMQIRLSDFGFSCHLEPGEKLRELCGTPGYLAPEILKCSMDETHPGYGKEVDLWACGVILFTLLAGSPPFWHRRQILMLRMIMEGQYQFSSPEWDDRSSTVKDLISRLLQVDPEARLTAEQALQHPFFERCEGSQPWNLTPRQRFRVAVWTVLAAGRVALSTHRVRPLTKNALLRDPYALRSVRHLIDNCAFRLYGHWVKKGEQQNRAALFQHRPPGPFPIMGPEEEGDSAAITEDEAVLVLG

[7] = biological target: T1, Phosphorylase b kinase gamma catalytic chain, liver/testis isoform (Homo sapiens); details: at 1 µM
[8] = biological target: Serine/threonine-protein kinase pim-1 (Homo sapiens) (UniProt P11309); details: at 0.1 µM
Chain of Serine/threonine-protein kinase pim-1 (Homo sapiens) (P11309 whole entry, looked up): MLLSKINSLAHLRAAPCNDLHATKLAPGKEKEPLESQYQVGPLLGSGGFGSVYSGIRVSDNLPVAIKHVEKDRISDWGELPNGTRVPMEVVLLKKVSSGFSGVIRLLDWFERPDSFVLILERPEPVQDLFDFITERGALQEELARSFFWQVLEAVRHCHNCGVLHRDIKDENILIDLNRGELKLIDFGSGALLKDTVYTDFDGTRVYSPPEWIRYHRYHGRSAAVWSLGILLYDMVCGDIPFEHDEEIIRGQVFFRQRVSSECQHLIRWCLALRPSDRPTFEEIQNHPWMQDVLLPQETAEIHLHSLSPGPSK

[9] = biological target: Serine/threonine-protein kinase pim-1 (Homo sapiens) (UniProt P11309); details: at 1 µM
[10] = biological target: Serine/threonine-protein kinase pim-2 (Homo sapiens) (UniProt Q9P1W9); details: at 0.1 µM
Chain of Serine/threonine-protein kinase pim-2 (Homo sapiens) (Q9P1W9 whole entry, looked up): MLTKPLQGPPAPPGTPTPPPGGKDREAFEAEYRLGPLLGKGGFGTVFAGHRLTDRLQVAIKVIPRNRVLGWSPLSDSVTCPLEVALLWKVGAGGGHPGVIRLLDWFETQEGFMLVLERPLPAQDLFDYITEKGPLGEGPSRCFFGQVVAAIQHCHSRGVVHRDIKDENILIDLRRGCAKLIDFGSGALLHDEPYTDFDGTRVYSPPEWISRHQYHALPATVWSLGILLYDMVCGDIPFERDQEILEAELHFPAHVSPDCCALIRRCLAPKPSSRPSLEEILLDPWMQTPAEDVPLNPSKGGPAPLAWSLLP

[11] = biological target: Serine/threonine-protein kinase pim-2 (Homo sapiens) (UniProt Q9P1W9); details: at 1 µM
[12] = biological target: Serine/threonine-protein kinase pim-3 (Homo sapiens) (UniProt Q86V86); details: at 0.1 µM
[13] = biological target: Serine/threonine-protein kinase pim-3 (Homo sapiens) (UniProt Q86V86); details: at 1 µM
[14] = biological target: T2, MAP kinase-activated protein kinase 5 (Homo sapiens) (UniProt Q8IW41); details: at 0.1 µM
T2 sequence (whole entry): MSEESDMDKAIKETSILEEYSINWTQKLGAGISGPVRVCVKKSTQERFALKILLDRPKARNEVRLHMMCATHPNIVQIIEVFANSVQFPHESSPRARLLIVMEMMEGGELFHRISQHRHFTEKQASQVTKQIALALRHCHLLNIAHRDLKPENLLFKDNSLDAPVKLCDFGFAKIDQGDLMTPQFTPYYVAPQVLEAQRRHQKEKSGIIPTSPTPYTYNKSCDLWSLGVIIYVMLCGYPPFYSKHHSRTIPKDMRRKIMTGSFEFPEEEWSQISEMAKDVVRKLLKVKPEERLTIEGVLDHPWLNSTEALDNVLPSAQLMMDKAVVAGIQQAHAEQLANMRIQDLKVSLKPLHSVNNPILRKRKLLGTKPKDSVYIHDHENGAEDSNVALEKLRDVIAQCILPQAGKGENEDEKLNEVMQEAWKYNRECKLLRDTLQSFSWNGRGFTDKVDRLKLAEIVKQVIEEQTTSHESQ

[15] = biological target: T2, MAP kinase-activated protein kinase 5 (Homo sapiens); details: at 1 µM
[16] = biological target: Serine/threonine-protein kinase SIK1 (Homo sapiens) (UniProt P57059); details: at 0.1 µM
Chain of Serine/threonine-protein kinase SIK1 (Homo sapiens) (P57059 whole entry): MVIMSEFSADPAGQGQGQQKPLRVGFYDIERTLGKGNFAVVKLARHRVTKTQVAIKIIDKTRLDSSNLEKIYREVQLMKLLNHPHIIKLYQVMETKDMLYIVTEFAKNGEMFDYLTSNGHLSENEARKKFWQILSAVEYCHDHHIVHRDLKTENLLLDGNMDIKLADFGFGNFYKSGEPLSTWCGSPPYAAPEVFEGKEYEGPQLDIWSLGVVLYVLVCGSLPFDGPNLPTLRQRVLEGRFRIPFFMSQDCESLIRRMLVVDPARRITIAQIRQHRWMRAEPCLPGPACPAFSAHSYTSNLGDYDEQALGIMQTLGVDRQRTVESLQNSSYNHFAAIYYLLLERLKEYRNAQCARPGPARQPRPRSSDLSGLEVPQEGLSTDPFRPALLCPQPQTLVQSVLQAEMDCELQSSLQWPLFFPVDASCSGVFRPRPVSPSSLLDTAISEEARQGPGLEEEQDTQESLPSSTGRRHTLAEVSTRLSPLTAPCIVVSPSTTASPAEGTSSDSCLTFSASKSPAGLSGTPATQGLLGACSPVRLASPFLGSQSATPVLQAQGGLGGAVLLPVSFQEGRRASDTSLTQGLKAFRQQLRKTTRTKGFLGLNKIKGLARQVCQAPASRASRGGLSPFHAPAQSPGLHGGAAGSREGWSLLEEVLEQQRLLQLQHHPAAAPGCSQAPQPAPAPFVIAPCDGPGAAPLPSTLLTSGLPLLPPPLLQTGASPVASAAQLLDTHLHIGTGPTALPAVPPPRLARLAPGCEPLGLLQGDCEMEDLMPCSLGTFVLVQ

[17] = biological target: Serine/threonine-protein kinase SIK1 (Homo sapiens) (UniProt P57059); details: at 1 µM
[18] = biological target: Serine/threonine-protein kinase SIK2 (Homo sapiens) (UniProt Q9H0K1); details: at 0.1 µM
Chain of Serine/threonine-protein kinase SIK2 (Homo sapiens) (Q9H0K1 whole entry, looked up): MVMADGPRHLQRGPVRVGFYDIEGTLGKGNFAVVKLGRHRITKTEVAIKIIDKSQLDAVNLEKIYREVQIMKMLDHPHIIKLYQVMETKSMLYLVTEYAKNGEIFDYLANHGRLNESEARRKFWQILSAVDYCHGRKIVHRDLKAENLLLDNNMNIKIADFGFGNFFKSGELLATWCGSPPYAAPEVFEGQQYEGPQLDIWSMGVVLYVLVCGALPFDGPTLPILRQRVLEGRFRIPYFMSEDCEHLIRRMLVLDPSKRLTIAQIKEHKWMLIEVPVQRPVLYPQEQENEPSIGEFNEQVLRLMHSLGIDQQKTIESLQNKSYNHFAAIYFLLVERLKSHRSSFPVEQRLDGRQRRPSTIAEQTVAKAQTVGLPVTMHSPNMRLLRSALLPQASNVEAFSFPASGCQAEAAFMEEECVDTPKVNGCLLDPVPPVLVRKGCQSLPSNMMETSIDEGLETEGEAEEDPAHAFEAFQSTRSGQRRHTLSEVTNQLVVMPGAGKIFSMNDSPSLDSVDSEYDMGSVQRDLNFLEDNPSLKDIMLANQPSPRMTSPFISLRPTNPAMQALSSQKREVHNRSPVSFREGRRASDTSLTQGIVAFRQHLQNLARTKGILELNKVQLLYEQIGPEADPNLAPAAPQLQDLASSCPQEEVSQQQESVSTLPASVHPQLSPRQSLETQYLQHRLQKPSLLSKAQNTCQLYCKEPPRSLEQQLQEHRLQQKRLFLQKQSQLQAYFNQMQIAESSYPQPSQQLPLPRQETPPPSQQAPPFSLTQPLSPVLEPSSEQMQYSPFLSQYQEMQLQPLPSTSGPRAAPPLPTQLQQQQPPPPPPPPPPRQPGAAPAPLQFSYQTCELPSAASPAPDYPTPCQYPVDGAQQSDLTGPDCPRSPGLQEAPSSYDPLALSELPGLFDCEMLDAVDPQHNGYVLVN

[19] = biological target: Serine/threonine-protein kinase SIK2 (Homo sapiens) (UniProt Q9H0K1); details: at 1 µM
[20] = biological target: T3, Serine/threonine-protein kinase TBK1 (Homo sapiens) (UniProt Q9UHD2); details: at 0.1 µM;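 note: values are the mean TBK1 inhibition, taken from the GSK PKIS screening data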
T3 sequence (whole entry): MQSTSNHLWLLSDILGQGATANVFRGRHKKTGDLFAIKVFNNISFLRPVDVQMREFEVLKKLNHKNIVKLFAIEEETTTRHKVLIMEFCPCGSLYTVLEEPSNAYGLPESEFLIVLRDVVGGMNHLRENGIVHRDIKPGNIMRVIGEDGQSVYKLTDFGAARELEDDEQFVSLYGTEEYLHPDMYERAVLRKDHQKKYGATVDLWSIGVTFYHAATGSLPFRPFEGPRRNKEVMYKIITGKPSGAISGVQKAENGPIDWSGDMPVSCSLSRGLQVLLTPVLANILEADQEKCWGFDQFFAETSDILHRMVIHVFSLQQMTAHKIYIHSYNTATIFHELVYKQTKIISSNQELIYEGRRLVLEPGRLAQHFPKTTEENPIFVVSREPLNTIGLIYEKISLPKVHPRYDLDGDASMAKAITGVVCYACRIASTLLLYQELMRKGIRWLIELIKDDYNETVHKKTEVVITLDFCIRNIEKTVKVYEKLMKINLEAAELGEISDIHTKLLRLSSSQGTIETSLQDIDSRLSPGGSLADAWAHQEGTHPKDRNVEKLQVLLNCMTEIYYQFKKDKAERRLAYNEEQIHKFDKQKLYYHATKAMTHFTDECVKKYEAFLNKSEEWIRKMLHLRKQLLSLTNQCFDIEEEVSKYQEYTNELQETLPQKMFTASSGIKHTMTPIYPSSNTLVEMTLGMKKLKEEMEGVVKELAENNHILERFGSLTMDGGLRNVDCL

Chain of PAS domain-containing serine/threonine-protein kinase (Homo sapiens) (Q96RG2 whole entry, the tested form may be a part, canonical isoform): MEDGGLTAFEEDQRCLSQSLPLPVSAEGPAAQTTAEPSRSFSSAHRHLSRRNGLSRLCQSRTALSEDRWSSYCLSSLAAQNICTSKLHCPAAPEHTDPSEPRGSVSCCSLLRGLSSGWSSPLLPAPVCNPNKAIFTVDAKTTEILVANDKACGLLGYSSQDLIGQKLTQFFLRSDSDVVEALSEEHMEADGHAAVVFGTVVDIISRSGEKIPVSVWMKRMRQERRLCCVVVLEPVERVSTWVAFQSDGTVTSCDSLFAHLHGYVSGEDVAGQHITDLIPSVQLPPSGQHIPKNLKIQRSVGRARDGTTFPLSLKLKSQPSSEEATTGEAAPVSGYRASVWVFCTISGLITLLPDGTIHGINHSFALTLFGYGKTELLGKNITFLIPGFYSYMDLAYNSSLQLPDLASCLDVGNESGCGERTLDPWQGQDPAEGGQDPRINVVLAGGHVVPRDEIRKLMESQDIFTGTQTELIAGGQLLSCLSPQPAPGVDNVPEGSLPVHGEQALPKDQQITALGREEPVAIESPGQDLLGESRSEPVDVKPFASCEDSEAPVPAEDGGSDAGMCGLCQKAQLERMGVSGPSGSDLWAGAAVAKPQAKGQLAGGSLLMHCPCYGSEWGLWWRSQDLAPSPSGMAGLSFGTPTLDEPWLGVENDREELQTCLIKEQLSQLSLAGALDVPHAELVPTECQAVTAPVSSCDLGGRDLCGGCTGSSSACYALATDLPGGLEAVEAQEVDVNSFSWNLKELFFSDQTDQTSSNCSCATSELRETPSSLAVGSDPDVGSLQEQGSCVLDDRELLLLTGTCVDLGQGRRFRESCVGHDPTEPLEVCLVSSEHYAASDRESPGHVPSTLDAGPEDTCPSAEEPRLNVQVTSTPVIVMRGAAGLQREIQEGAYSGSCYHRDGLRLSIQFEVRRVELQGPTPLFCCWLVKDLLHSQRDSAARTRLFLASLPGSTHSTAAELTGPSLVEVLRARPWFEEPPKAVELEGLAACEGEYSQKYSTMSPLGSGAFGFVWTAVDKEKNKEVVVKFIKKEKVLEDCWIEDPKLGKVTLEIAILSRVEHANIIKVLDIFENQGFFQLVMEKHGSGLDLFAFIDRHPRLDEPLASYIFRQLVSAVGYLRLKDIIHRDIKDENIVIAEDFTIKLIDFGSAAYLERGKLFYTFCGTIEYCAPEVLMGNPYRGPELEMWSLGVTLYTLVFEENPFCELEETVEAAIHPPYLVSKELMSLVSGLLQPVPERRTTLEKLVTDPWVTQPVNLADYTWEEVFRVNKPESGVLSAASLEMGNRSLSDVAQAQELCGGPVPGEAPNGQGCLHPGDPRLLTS

SMILES | inhibition [1] | inhibition [2] | inhibition [3] | inhibition [4] | inhibition [5] | inhibition [6] | inhibition [7] | inhibition [8] | inhibition [9] | inhibition [10] | inhibition [11] | inhibition [12] | inhibition [13] | inhibition [14] | inhibition [15] | inhibition [16] | inhibition [17] | inhibition [18] | inhibition [19] | inhibition [20]
OCc1ccc(-c2nc(-c3ccccn3)c(-c3ccc4c(c3)OCO4)[nH]2)cc1 | 2.05% | 0.83% | -1.14% | 2.77% | -6% | 5.91% | 2.21% | 0.78% | 0.98% | 0.72% | 1.41% | -1.14% | -3.44% | 1.17% | -0.12% | 9% | 5.84% | 8.76% | 7.48% | 2.36%
NC(=O)c1sc(-n2cnc3ccccc32)cc1OCc1ccccc1Br | 6.32% | -0.54% | -0.07% | 2.76% | 6.49% | 4.32% | 5.93% | 0.2% | 3.08% | -0.36% | 0.78% | -1.03% | 3.81% | 1.15% | 0.91% | 4.47% | 13.6% | 3.55% | 9.83% | 0.38%
CN(C)c1cc2c(Nc3ccc4c(cnn4Cc4ccccc4)c3)ncnc2cn1 | 0.46% | 0.31% | -1.1% | 2.72% | 4.62% | 3.31% | 1.97% | -0.22% | 1.78% | -0.29% | 0.31% | -0.8% | 0.43% | 0.61% | 0.28% | 3.9% | 4.59% | 2.41% | 4.92% | 1.07%
Nc1nccc(-c2c(-c3ccc(F)cc3)ncn2CCCN2CCOCC2)n1 | 1.26% | -0.18% | 0.84% | 5.3% | 5.42% | 3.78% | 4.82% | 1.45% | 0.82% | 0.76% | 1.68% | 2.11% | 1.36% | 1.45% | 4.08% | 2.84% | 6.36% | 7.84% | 11.6% | 0.96%
CCCN1CCCC(c2ccc(Nc3nc(Nc4cc(F)ccc4C(N)=O)c4cc[nH]c4n3)c(OC)c2)C1 (stereo not given) | 40% | -0.3% | 8.59% | 51.2% | 77.8% | 26.9% | 67.6% | 11.7% | 50.8% | 0.9% | 7.35% | 4.99% | 40.8% | 5.81% | 33.2% | 6.07% | 10.2% | 2.41% | 11% | 4.22%
C[C@@H](Oc1cc(-n2cnc3ccc(OCC4CCN(C)CC4)cc32)sc1C(N)=O)c1ccccc1C(F)(F)F | 43.4% | 1.41% | 2.84% | 1.57% | 7.24% | -1.2% | 10.8% | 18.7% | 68.4% | 0.26% | 1.56% | 8.51% | 47.6% | -0.8% | -1.08% | 13.5% | 65.6% | 6.88% | 30.3% | -2.73%
Cc1ccc(C(=O)NC2CC2)cc1-c1ccc2[nH]ncc2c1 | 5.77% | 1.24% | 1.27% | -0.37% | 1.36% | -5.73% | -5.52% | 1.72% | 4.32% | 0.52% | 0.98% | 1.05% | 4.89% | -1.55% | -1.4% | -8.63% | -5.39% | -3.95% | -7.9% | -3.58%
